Where “and” joins values, the source holds several entries; their conditions need not be identical. Identical values can stand only once. Inconclusive results are not listed. Calls of active or inactive are those of the source. Calls follow the shape of the dose curve; as a rule, active = well fitted curve in the direction sought with a large enough effect; inconclusive = small, poorly fitted or top-dose-only effect, or another doubt; inactive = no such curve, though single readings can be large; an effect the other way counts as inactive or inconclusive.
Key:
[1] = Viability qHTS for spleen associated tyrosine kinase inhibitor (SYKi) naive MV4-11 cells (AID 1963823); also: nearly all actives have a fitted effect of over 40% in size; also: potency is read from the fitted curve at half-maximal effect
In short: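 SYKi-naive MV4-11 AML cells, 500 per well, were exposed to library compounds for 72 hr at 37 C, 5% CO2. Viability was then read by CellTiter-Glo luminescence after 10 min at room temperature.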

[2] = Viability qHTS for spleen associated tyrosine kinase inhibitor (SYKi) drug resistant MV4-11 cells (AID 1963824); also: nearly all actives have a fitted effect of over 35% in size; also: potency is read from the fitted curve at half-maximal effect
In short: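 CellTiter-Glo luminescence, read 10 min after reagent addition, reports viability after a 72 hr compound exposure. Cells are an MV4-11 line made resistant to SYK inhibition, seeded at 500 per well onto compound-containing plates.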

[3] = Cellular viability qHTS for adrenocortical cancer (ACC) cell line SW-13 (AID 1963989); settings: SW-13 ACC cells viability, CellTiter-Glo, 48 h; activity (max response): stronger effect = lower value; also: nearly all actives have a fitted effect of over 65% in size; also: potency is read from the fitted curve at half-maximal effect;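 as to activity (max response): cells grown in serum-free medium with ITS supplement; % is scaled to controls: 0 for no effect and ±100 for the full control effect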
In short: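 IC50 and maximal-response values come from four-parameter logistic fits of titration data. SW-13 cells in serum-free medium received compounds (up to 46 uM final) for 48 h before CellTiter-Glo luminescence.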

[4] = Cellular viability qHTS for adrenocortical cancer (ACC) cell line NCI-H295R (AID 1963990); also: nearly all actives have a fitted effect of over 60% in size; also: potency is read from the fitted curve at half-maximal effect
In short: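 Adrenocortical carcinoma cells, suspended at 300 000 cells/mL in serum-free DMEM plus ITS, rested overnight before pin transfer of compound. After two days' incubation, ATP-dependent luminescence was recorded and curve-fitted.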

[5] = Quantitative highthroughput screen to assess conditional lethalithy of NOMO1 cells grown in RPMI1640 with untreated serum (RPMI+s) (AID 1963876);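 also: 100% = DMSO wells and 0% = empty wells without cells; nearly all actives have a fitted effect of over 35% in size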
In short: (§1)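 Each medium arm—HPLM with 10% dialyzed FBS, or RPMI1640 with 5 mM glucose and 10% untreated or dialyzed FBS—was screened against an 11-point, 3-fold compound titration for 48 h at 37 °C, with CellTiter-Glo luminescence as endpoint.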

[6] = Quantitative highthroughput screen to assess conditional lethalithy of NOMO1 cells grown in RPMI1640 with dialyzed fetal bovine serum (RPMI+ds) (AID 1963877);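 also: series mostly up to about 46 µM; 100% = DMSO control wells and 0% = empty wells; nearly all actives have a fitted effect of over 30% in size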
In short: as §1

[7] = Quantitative highthroughput screen to assess conditional lethalithy of P12 Ichikawa cells grown in RPMI1640 with untreated serum (RPMI+s) (AID 1963881); settings: Potency: viability;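 also: series mostly up to about 46 µM; 100% = DMSO wells and 0% = empty wells without cells; nearly all actives have a fitted effect of over 35% in size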
In short: as §1

[8] = Quantitative highthroughput screen to assess conditional lethalithy of SEM cells grown in Human Plasma-Like Medium with dialyzed fetal bovine serum (HPLM+ds) (AID 1963882); also: series mostly up to about 46 µM; nearly all actives have a fitted effect of over 35% in size
In short: as §1

[9] = Quantitative highthroughput screen to assess conditional lethalithy of SEM cells grown in RPMI1640 with dialyzed fetal bovine serum (RPMI+ds) (AID 1963884)
In short: as §1

COP(=S)(OC)Oc1ccc(Sc2ccc(OP(=S)(OC)OC)cc2)cc1
inactive: Potency [1] | Potency [2] | activity (max response) [3] 9.16% | Potency [4]

CC[N+](CC)(CC)CC
inactive: Potency [1] | Potency [2] | activity (max response) [3] 9.95% | Potency [4]

CCC(=O)OC1(c2ccccc2)CCN(C)CC1
inactive: Potency [1] | Potency [2] | activity (max response) [3] -11.5% | Potency [4]

COCC(=O)N(c1c(C)cccc1C)C(C)C(=O)OC (stereo unspecified)
inactive: Potency [1] | Potency [2] | activity (max response) [3] 0.998% | Potency [4]

CC(=O)OC1(c2ccccc2)CCN(CCc2ccccc2)CC1
inactive: activity (max response) [3] -14.1%
active: Potency [1] 39.3 µM | Potency [2] 44.1 µM

COc1cc(C[C@@H](C)N)c(OC)cc1C
inactive: Potency [1] | Potency [2] | activity (max response) [3] -18.7% | Potency [4]

C[C@]12CC[C@H]3[C@@H](CC[C@@]45O[C@@H]4C(O)=C(C#N)C[C@]35C)[C@@H]1CC[C@@H]2O
active: Potency [1] 10.5 µM | Potency [2] 6.61 µM | Potency [4] 28.2 µM
inactive: activity (max response) [3] -12.1%

COC(=O)C(Cl)C(=O)OC
inactive: Potency [1] | Potency [2] | activity (max response) [3] -3.15%

CC(C)[C@]12O[C@H]1[C@@H]1O[C@]13[C@]1(O[C@H]1C[C@H]1C4=C(CC[C@@]13C)C(=O)OC4)[C@@H]2O
active: Potency [1] 0.0166 µM | Potency [2] 9.2 nM and 16.6 nM | Potency [3] 0.251 µM | Potency [4] 0.316 µM

c1ccc(C2CC2)c(OCC2=NCCN2)c1
inactive: Potency [1] | Potency [2] | activity (max response) [3] -5.68% | Potency [4]

C[C@H]1CCC/C=C/C2C[C@H](O)C[C@H]2[C@H](O)/C=C/C(=O)O1 (stereo partly specified)
active: Potency [1] 184 nM and 148 nM | Potency [2] 92 nM and 118 nM | Potency [3] 0.282 µM

CC1(C)C(=O)N(c2ccc(C#N)c(C(F)(F)F)c2)C(=S)N1Cc1ccc(-c2cn[nH]n2)cc1
active: Potency [1] 16.6 µM | Potency [2] 14.8 µM | Potency [3] 25.1 µM

CC(C(=O)c1ccccc1)N(C)C (stereo unspecified)
inactive: Potency [1] | Potency [2] | activity (max response) [3] 8.81% | Potency [4]

COc1cc(CC(C)N)c(OC)cc1Br (stereo unspecified)
inactive: activity (max response) [3] -4.97%
active: Potency [1] 12.7 µM | Potency [2] 11.3 µM

CCC(=O)O[C@@H]1C=C2CCC3C(CCC4(C)C3CC[C@@H]4OC(=O)CC)C2CC1 (stereo partly specified)
inactive: Potency [1] | Potency [2] | activity (max response) [3] 1.7%

N[C@@H](Cc1ccc(Oc2cc(I)c(O)c(I)c2)c(I)c1)C(=O)O
inactive: Potency [1] | Potency [2] | activity (max response) [3] 2.16%

O=C1OC(c2ccc(O)c(S(=O)(=O)O)c2)(c2ccc(O)c(S(=O)(=O)O)c2)c2c(Br)c(Br)c(Br)c(Br)c21
inactive: Potency [1] | Potency [2] | activity (max response) [3] 4.14% | Potency [4]

Cc1ncsc1CCCl
inactive: Potency [1] | Potency [2] | activity (max response) [3] 10.3%

CC(C)=C[C@@H]1[C@@H](C(=O)OCc2coc(Cc3ccccc3)c2)C1(C)C
inactive: Potency [1] | Potency [2] | activity (max response) [3] -18.7%

C=CCC1(C(C)CC)C(=O)NC(=O)NC1=O (stereo unspecified)
inactive: Potency [1] | Potency [2] | Potency [4]

Clc1ccc(CCC(Cn2ccnc2)Sc2c(Cl)cccc2Cl)cc1 (stereo unspecified)
active: Potency [1] 18.6 µM | Potency [2] 11.9 µM and 18.6 µM | Potency [4] 20.6 µM and 35.5 µM

CO[C@H]1CCC(O[C@H]2C[C@H]([C@]3(C)CC[C@]4(C[C@H](O)[C@@H](C)[C@@H]([C@@H](C)/C=C(\C)C(=O)[C@H](C)C[C@H](C)C(=O)O)O4)O3)O[C@]3(O[C@@H]([C@H]4O[C@@](O)(CO)[C@H](C)C[C@@H]4C)C[C@@H]3C)[C@@H]2C)O[C@@H]1C (stereo partly specified)
active: Potency [1] 0.166 µM | Potency [2] 0.209 µM | Potency [4] 1.12 µM

O=C(O)CNC(=O)c1c(O)c2ccccc2n(Cc2ccccc2)c1=O
inactive: Potency [1] | Potency [5] | Potency [6] | Potency [7] | Potency [8] | Potency [9] | activity (max response) [3] 3.51%

C[C@H](N)C(=O)c1ccccc1
inactive: Potency [1] | Potency [2] | Potency [4]
